The results in this text go back to the supplement of paper PMC6555819.

Holding throughout (assay): PBM binding z-score (relative to random genomic background probes); higher = stronger binding; sequences stand for … in GC…GCGATTGACAGCGTAGAATGAAGG
Assay [1] has as its system FXR:RXRa (NR concentration 270 nM, RXRa partner concentration 90 nM). A digest of the protocol: (§1)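 Binding buffer was PBS pH 7.4 with 2% milk, 0.02% Triton X-100, 1 mM DTT, 0.2 mg/mL BSA and 0.4 mg/ml salmon testes DNA. In it, ligand-free nuclear receptor dimers were incubated 1 h on custom Agilent 4×180K protein-binding microarrays carrying double-stranded probes. Antibodies against each partner (one per run) detected binding, and z-scores were calculated against random background probes after regression normalization of scanned fluorescence.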

Assay [2] relates to LXRa:RXRa (NR concentration 270 nM, RXRa partner concentration 90 nM). A digest of the protocol: as §1
The test system of assay [3] is LXRa homodimer (NR concentration 270 nM). In short, it runs like this: as §1
In assay [4] the test system is LXRb:RXRa (NR concentration 270 nM, RXRa partner concentration 90 nM). In short, it runs like this:
as §1

Assay [5] has as its system LXRb homodimer (NR concentration 270 nM). A digest of the protocol:
as §1

The subject of assay [6] is PPARa:RXRa (NR concentration 270 nM, RXRa partner concentration 90 nM). In short, it runs like this:
as §1

The subject of assay [7] is PPARg:RXRa (NR concentration 180 nM, RXRa partner concentration 90 nM). A digest of the protocol:
as §1

The subject of assay [8] is PPARg:RXRa 270nM:90nM, anti-RXR (NR concentration 270 nM, RXRa partner concentration 90 nM). A digest of the protocol:
as §1

The subject of assay [9] is PPARg:RXRa 30nM:10nM, anti-RXR (NR concentration 30 nM, RXRa partner concentration 10 nM). In short, it runs like this:
as §1

In assay [10] the test system is PPARg:RXRa 90nM:30nM, anti-RXR (NR concentration 90 nM, RXRa partner concentration 30 nM). A digest of the protocol: as §1
The subject of assay [11] is PPARg:RXRa DBDmut IVT, anti-RXR (DBD mutation: RXRa K156A/R161A, NR concentration 270 nM, RXRa partner concentration 90 nM). In short, it runs like this:
as §1

The test system of assay [12] is PPARg:RXRa IVT, anti-PPARg (NR concentration 270 nM, RXRa partner concentration 90 nM). In short, it runs like this:
as §1

Assay [13] deals with PPARg DBDmut:RXRa IVT, anti-PPARg (DBD mutation: PPARg1 K132A/R137A, NR concentration 270 nM, RXRa partner concentration 90 nM). In short, it runs like this: as §1
Assay [14] has as its system PPARg DBDmut IVT, anti-PPARg (DBD mutation: PPARg1 K132A/R137A, NR concentration 270 nM). A digest of the protocol: as §1
For assay [15], the system named is PPARg homodimer (NR concentration 180 nM). In short, it runs like this: as §1
The test system of assay [16] is PXR:RXRa (NR concentration 270 nM, RXRa partner concentration 90 nM). In short, it runs like this: as §1
The subject of assay [17] is PXR homodimer (NR concentration 270 nM). A digest of the protocol: as §1
Assay [18] concerns RARa:RXR (NR concentration 270 nM, RXRa partner concentration 90 nM). A digest of the protocol: as §1
In assay [19] the test system is RARa homodimer (NR concentration 270 nM). A digest of the protocol: as §1
Assay [20] concerns RARb:RXRa (NR concentration 270 nM, RXRa partner concentration 90 nM). A digest of the protocol: as §1

On to TGAATGAGGTTAAAGATGAGGGAACGTGGCGTCG, for which the PBM binding z-score was determined as 2.79 in [1]; 2.16 in assay [2]; 0.0267 in assay [3]; 1.29 in assay [4]; 0.831 in assay [5]; 3.65 in assay [6]. In addition, the PBM binding z-score was determined as 3.77 in assay [7]; 4.65 in assay [8]; 2.44 in assay [9]; 4.35 in [10]; 2.54 in assay [11]; 2.8 in assay [12]. For the same sequence, the PBM binding z-score in [13] came to 0.619; in [14], 0.196; in assay [15] it was 0.933; in assay [16], 1.49; in assay [17], 0.214; in assay [18], 2.17. Also, the PBM binding z-score was 0.368 in assay [19] and 2.1 in assay [20].
As to TCTATTAGTTGAAGGGCAACTGACGAGTCCGTTT, the PBM binding z-score in [1] was found to be 0.705; in [2], 0.726; in [3] it was 0.328; in [4], 0.815; in [5], 0.416; in [6], 1.09. Further, the PBM binding z-score in assay [7] was determined as 0.086; in assay [8] it was 2.28; in [9], 3.74; in assay [10] it was 3.07; in [11], 2.25; in assay [12], 0.905. Also, the PBM binding z-score in [13] was determined as 0.468; in assay [14], 0.573; in assay [15], 0.905; in assay [16], 0.88; in assay [17], 0.479; in [18], 1.08. The PBM binding z-score in assay [19] stood at 1.44; in [20], 1.6.
For CCTATTGGGCCAAGGTCATTGATCAGTCAAAGCA, the PBM binding z-score in assay [1] is 3.16; in assay [2], 2.92; in [3], 0.821; in assay [4] it was 2.85; in assay [5] it was -0.34; in assay [6], 3.83. Besides, the PBM binding z-score in assay [7] turned out to be 2.79; in assay [8] it was 3.83; in [9] it was 1.37; in [10], 3.21; in assay [11], 1.98; in assay [12] it was 2.52. Moreover, the PBM binding z-score in [13] is -0.54; in assay [14], 0.103; in [15], 2.09; in assay [16] it was 3.72; in assay [17] it was 1.21; in assay [18] it was 3.94. Also, the PBM binding z-score worked out at 0.101 in assay [19] and 3.33 in assay [20].
Turning to CCGCCTGGGGCAGAAAGGTTACCATACCATCCGG, the PBM binding z-score is 0.138 in assay [1]; 0.416 in assay [2]; -0.112 in [3]; 0.678 in [4]; -1.32 in assay [5]; 1.59 in assay [6]. Besides, the PBM binding z-score in [7] is 0.804; in assay [8], 1.25; in [9], -0.385; in assay [10], 0.357; in [11], -0.75; in assay [12], -0.444. In addition, the PBM binding z-score is -1.12 in assay [13]; -1.51 in assay [14]; 0.297 in assay [15]; 0.861 in assay [16]; -0.276 in assay [17]; 1.49 in assay [18]. Moreover, the results for the PBM binding z-score in [19] and in assay [20] were -0.241 and 1.83, respectively.
Turning to TTGCCTAGGTCATTCAGGGGCCAGTATAGAAAGC, the PBM binding z-score was 5.14 in assay [1]; 3.97 in assay [2]; 0.809 in assay [3]; 2.93 in [4]; 0.902 in assay [5]; 3.51 in [6]. For the same sequence, the PBM binding z-score in [7] came out at 2.07; in assay [8] it was 2.24; in assay [9], 0.187; in [10] it was 1.52; in assay [11], 1.9; in [12] it was 2.33. The PBM binding z-score was 0.195 in [13]; -0.447 in assay [14]; 2.69 in assay [15]; 2.63 in [16]; 0.107 in assay [17]; 4.21 in [18]. Besides, the figures for the PBM binding z-score in assay [19] and in [20] were -0.129 and 3.93, respectively.
With CCTTACGGGTCATGGTTATAGCACGGGTGGTACG, the PBM binding z-score was 5.13 in assay [1]; 3.14 in [2]; -0.115 in assay [3]; 2.68 in assay [4]; -0.0469 in assay [5]; 4.97 in assay [6]. Moreover, the PBM binding z-score in assay [7] was 3.99; in assay [8], 4.19; in [9] it was 1.44; in assay [10], 3.03; in assay [11], 1.34; in assay [12] it was 3.31. Moreover, the PBM binding z-score in assay [13] is 0.473; in [14], -0.548; in assay [15], 1.58; in [16] it was 2.96; in assay [17], 0.0669; in [18] it was 3.6. Further, the PBM binding z-score in assay [19] is 0.484; in assay [20] it was 3.64.
